Data on six molecules can be found in PubChem BioAssay (Tox21).

Test [1] can be described thus: qHTS assay for small molecule agonists of the p53 signaling pathway - cell viability (AID 651633; calls by dose curve; note: nearly all actives have a fitted effect of over 30% in size; note: potency is the fitted concentration of half-maximal effect). An outline of the steps: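 Viability counter-read: CellTiter-Glo luminescence (30 min, room temperature) in the same p53RE-bla plates. These plates had been exposed to compounds for 16 h at 37 C.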
(In general: qHTS replaces the single test concentration by a dilution series.)

Test [2] in a line: qHTS assay for small molecule disruptors of the mitochondrial membrane potential - cell viability (AID 720634; calls by dose curve; note: nearly all actives have a fitted effect of over 20% in size; note: potency is the fitted concentration of half-maximal effect). An outline of the steps: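 Cytotoxicity was quantified from ATP content by CellTiter-Glo luminescence in the same wells as the MMP dye read-out. HepG2 (2,000 cells/well) were plated overnight and exposed to compounds for 1 hr at 37 C.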
A short description of test [3]: qHTS assay to test for compound auto fluorescence at 535 nm (green) in HepG2 cells (AID 720675).
Test [4] is described as follows: qHTS assay to test for compound auto fluorescence at 590 nm (red) in HEK293 cells (AID 720679). An outline of the steps:
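HEK293 cells (2,000/well, 10% dialyzed FBS) attached 4-5 hr, then dosed with compound or DMSO and incubated overnight at 37C, 5% CO2. Red fluorescence read at 540/590 nm, Rose Bengal sodium as reference fluorophore.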

A short description of test [5]: qHTS assay to test for compound auto fluorescence at 460 nm (blue) in HEK293 cell free culture (AID 720681). Summed up:
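Blue fluorescence (Ex 405/Em 460 nm, triamterene-equivalent) was read immediately after pin transfer of compound or DMSO into medium (DMEM, 10% FBS) without cells.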

Test [6] can be described thus: qHTS assay to test for compound auto fluorescence at 535 nm (green) in HEK293 cell free culture (AID 720682). An outline of the steps: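 Each library compound, or DMSO control, is added by pintool to medium alone, comprising DMEM and 10% FBS. Emission at 535 nm following 485 nm excitation is quantified against fluorescein.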
Test [7] is described as follows: qHTS assay to test for compound auto fluorescence at 590 nm (red) in HepG2 cell free culture (AID 720684). An outline of the steps:
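No cells present: MEM + 10% FBS only. Compound pinned in, red label read (540/590 nm). Activity = fluorescence equivalent to Rose Bengal sodium.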

The nature of test [8]: qHTS assay to test for compound auto fluorescence at 460 nm (blue) in HepG2 cell free culture (AID 720685). Summed up: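 Cell-free plates of MEM plus 10% FBS received 23 nL compound or DMSO vehicle; blue-channel (405/460 nm) intensity scored against triamterene as reference fluorophore.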
The nature of test [9]: qHTS assay to test for compound auto fluorescence at 535 nm (green) in HepG2 cell free culture (AID 720686).
Test [10] can be described thus: qHTS assay to test for compound auto fluorescence at 460 nm (blue) in HepG2 cells (AID 720687). An outline of the steps: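 Blue-channel autofluorescence (Ex/Em 405/460 nm, triamterene-equivalent) was measured after 1 hr compound exposure at 37 C, 5% CO2. Cells were HepG2, plated overnight at 37 C in MEM plus 10% FBS.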
Test [11] is described as follows: qHTS assay to identify small molecule antagonists of the androgen receptor (AR) signaling pathway - cell viability counter screen (AID 743033; note: nearly all actives have a fitted effect of over 45% in size; note: potency is the fitted concentration of half-maximal effect).
A short description of test [12]: qHTS assay to identify small molecule antagonists of the androgen receptor (AR) signaling pathway using the MDA cell line - cell viability counter screen (AID 743041; note: nearly all actives have a fitted effect of over 45% in size; note: potency is the fitted concentration of half-maximal effect). Summed up:
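Using the breast carcinoma line MDA-kb2 AR-luc, test chemicals were co-incubated with R1881 for 16 h; CellTiter-Fluor reagent, added at 15.5 h, provided a fluorescence measure of live cells.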

The nature of test [13]: qHTS assay to identify small molecule antagonists of the estrogen receptor alpha (ER-alpha) signaling pathway - cell viability counter screen (AID 743074; calls by dose curve;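 note: HEK293 cells carrying ER-alpha-UAS-bla reporter stimulated with 17beta-estradiol; nearly all actives have a fitted effect of over 45% in size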; note: potency is the fitted concentration of half-maximal effect).
Test [14] can be described thus: qHTS assay to identify small molecule antagonists of the estrogen receptor alpha (ER-alpha) signaling pathway using the BG1 cell line - cell viability counter screen (AID 743081).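 Note: compound given together with 17beta-estradiol as the ER stimulus; nearly all actives have a fitted effect of over 45% in size.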 Note: potency is the fitted concentration of half-maximal effect.
Another test has as its target Aromatase (Homo sapiens) (UniProt P11511). Nature of the test: qHTS assay to identify aromatase inhibitors (AID 743083). Note: nearly all actives have a fitted effect of over 55% in size. Note: potency is the fitted concentration of half-maximal effect.
Test [15] can be described thus: qHTS assay to identify aromatase inhibitors - cell viability counter screen (AID 743084).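 Note: cells stimulated with testosterone during compound exposure; nearly all actives have a fitted effect of over 55% in size.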 Note: potency is the fitted concentration of half-maximal effect.
A short description of test [16]: qHTS assay to identify small molecule phospholipidosis (PLD) inducers (AID 1259344; active = well fitted curve in the direction sought with a large enough effect; an effect the other way counts as inactive or inconclusive). Summed up:
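Accumulated phospholipid, stained red by LipidTOX during 24 h compound treatment of HepG2 cells at 37 C, is quantified from images as pit number and intensity, normalised per cell using Hoechst-stained nuclei.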

The target in test [17] is Nuclear receptor subfamily 1 group I member 2 (Rattus norvegicus) (UniProt Q9R1A7). Nature of the test: Rat pregnane X receptor (rPXR) activation by small molecules, qHTS assay (AID 1346983). Note: nearly all actives have a fitted effect of over 20% in size. To be noted: rPXR luciferase reporter cells, One-Glo luminescence, 24 h; max activation: hits give high values. An outline of the steps: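 Luminescent readout (One-Glo luciferase, 30 min room temperature) followed 24 hr compound treatment at 37 C of rPXR cells plated 2,000 per well and preincubated 5hr; qHTS format with compounds delivered in DMSO.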
Nuclear receptor subfamily 1 group I member 2 (Rattus norvegicus), sequence (Q9R1A7 whole entry, looked up): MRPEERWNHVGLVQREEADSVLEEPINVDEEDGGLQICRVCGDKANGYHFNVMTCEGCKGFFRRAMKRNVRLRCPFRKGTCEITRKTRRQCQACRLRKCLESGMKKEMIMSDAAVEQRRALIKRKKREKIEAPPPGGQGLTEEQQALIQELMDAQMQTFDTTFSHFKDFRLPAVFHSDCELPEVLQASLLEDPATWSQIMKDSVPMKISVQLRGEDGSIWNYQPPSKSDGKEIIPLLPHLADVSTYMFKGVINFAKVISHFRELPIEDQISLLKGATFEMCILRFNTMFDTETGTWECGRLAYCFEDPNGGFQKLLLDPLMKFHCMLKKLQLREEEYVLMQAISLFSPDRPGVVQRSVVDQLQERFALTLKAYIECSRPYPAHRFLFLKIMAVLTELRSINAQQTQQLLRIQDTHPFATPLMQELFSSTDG

The nature of test [18]: qHTS assay for small molecules that induce genotoxicity in human embryonic kidney cells expressing luciferase-tagged ATAD5 (AID 651632). Note: nearly all actives have a fitted effect of over 15% in size. Summed up: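 A rise in luciferase signal from ATAD5-tagged HEK293T cells marks genetic stress. Cells were exposed to compounds for 16 hr at 37C, 5% CO2, then luciferase was quantified after a 30 min room-temperature incubation with Amplite.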

Test [19] deals with Aryl hydrocarbon receptor (Homo sapiens) (UniProt P35869). Nature of the test: qHTS assay to identify small molecule that activate the aryl hydrocarbon receptor (AhR) signaling pathway (AID 743085).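 Note: HG2L7.5c1 human HepG2 liver cells with stably integrated DRE-driven firefly reporter; series mostly up to about 70 µM; nearly all actives have a fitted effect of over 15% in size.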 Summed up: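 Stably transfected human liver carcinoma cells (HG2L7.5c1; 20 DRE-firefly luciferase) were incubated 5 h, dosed, and kept 24 h at 37C. Agonism was scored from increased luciferase luminescence.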
Aryl hydrocarbon receptor (Homo sapiens), sequence (P35869 whole entry, looked up): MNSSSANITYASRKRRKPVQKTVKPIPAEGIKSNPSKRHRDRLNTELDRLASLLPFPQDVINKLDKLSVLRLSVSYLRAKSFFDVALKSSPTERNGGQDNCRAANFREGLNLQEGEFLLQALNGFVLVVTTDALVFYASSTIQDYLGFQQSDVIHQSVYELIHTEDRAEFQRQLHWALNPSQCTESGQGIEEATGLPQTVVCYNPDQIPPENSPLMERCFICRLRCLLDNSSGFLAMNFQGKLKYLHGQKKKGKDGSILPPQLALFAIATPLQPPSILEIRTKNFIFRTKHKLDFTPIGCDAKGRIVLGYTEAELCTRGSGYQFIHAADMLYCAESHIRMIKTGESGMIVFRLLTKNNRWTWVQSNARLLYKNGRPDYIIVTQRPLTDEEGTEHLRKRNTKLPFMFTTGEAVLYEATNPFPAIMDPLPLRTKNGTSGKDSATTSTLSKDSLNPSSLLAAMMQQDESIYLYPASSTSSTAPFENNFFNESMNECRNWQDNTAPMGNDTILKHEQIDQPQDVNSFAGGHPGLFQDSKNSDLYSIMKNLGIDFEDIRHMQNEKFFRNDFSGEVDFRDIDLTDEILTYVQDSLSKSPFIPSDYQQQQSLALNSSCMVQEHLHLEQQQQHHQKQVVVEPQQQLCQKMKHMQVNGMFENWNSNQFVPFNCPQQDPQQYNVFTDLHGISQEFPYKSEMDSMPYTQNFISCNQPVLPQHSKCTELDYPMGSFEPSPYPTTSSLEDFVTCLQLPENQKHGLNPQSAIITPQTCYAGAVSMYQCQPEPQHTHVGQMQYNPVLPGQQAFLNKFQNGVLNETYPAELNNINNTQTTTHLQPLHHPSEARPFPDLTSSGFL

Values without a mark were called inactive. Inconclusive results are not listed. The source made the active and inactive calls. Unless noted, calls come from the whole dose curve; as a rule, active = well fitted curve in the direction sought with a large enough effect in the repeat runs; inconclusive = weak or mixed curves; inactive = no such curve, though single readings can be large; an effect the other way counts as inactive or inconclusive.
% is set by controls: 0 for no effect and ±100 for the full control effect.

Aromatase (Homo sapiens), sequence (P11511 whole entry, looked up): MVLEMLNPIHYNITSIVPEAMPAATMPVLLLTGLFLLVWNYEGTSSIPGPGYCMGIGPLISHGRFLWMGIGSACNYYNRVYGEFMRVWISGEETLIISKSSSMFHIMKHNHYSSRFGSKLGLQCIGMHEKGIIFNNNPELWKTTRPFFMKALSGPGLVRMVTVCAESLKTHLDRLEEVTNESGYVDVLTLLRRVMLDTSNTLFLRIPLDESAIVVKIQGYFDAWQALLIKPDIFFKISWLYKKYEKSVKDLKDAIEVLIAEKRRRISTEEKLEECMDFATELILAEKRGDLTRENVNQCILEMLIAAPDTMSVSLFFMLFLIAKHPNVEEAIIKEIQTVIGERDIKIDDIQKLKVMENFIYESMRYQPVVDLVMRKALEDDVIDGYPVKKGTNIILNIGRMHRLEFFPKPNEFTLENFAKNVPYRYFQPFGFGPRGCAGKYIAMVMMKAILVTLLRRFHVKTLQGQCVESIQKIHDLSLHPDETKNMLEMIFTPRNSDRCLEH

On to `Cc1nnc2n1-c1ccc(Cl)cc1C(c1ccccc1Cl)=NC2`, for which the Potency entry in test [1], in test [2], in [3], in test [5], in [6] and in test [8] was “inactive” throughout. Besides, the Potency result in [9], in test [10], in test [11], in test [12], in test [13] and in test [14] was “inactive” each time. For the same molecule, the Potency entry (in the test with Aromatase (Homo sapiens); in test [15]; in test [16]) was “inactive” in each case. Further, the result in [4] and in test [7] was inactive. For the same molecule, the max activation in [17] was 3.04%.

Consider `CCN1C[C@]2(COC)[C@H](O)C[C@H](OC)[C@@]34[C@@H]5C[C@@]6(O)[C@H](OC(=O)c7ccccc7)[C@@H]5[C@@](OC(C)=O)([C@@H]([C@H](OC)[C@H]23)[C@@H]14)[C@@H](O)[C@@H]6OC`, for which the Potency entry in test [18], in test [1], in test [2], in test [3], in [5] and in test [6] was “inactive” throughout. Moreover, the Potency entry in [8], in test [9], in test [10], in test [11], in test [12] and in test [13] was “inactive” each time. Moreover, the Potency entry (in test [14]; with Aromatase (Homo sapiens); in [15]; in test [19]; in [16]) was “inactive” each time. The molecule was called inactive in test [4] and in test [7]. Further, the max activation in test [17] was -1.75%.

`Clc1ccc2c(c1)C(c1ccccc1)=NCc1nncn1-2`: the Potency entry in [18], in [1], in test [2], in test [3], in [5] and in test [6] was “inactive” each time. Further, the Potency entry in test [8], in [9], in [10], in [11], in [12] and in test [13] was “inactive” throughout. Further, the Potency entry (in [14]; in the test with Aromatase (Homo sapiens); in test [15]; in [19]; in test [16]) was “inactive” in each case. The outcome in [4] and in [7] was inactive. In addition, the max activation in test [17] is -10.5%.

`[H+].[H+].[Hg+2].[O-]B([O-])[O-].[c-]1ccccc1`: the Potency is 0.668 µM (active) in test [1]; 13.3 µM (active) in [2]; 9.52 µM (active) in test [11]; 13.3 µM (active) in test [12]; 6.01 µM (active) in [13]; 5.31 µM (active) in test [14]. Further, the Potency in the test with Aromatase (Homo sapiens) is 7.5 µM (active); in test [15], 10.6 µM (active). Besides, the Potency result in [3], in test [5], in test [6], in test [8], in test [9] and in test [10] was “inactive” in each case. For the same molecule, in test [16], the Potency result was “inactive”. Also, the outcome in test [4] and in test [7] was inactive. The max activation in test [17] was -22%.

For `[2H]C([2H])([2H])[C@H](N)Cc1ccccc1`, the Potency result in [18], in [1], in test [2], in [3], in test [5] and in test [6] was “inactive” in each case. Further, the Potency entry in test [8], in [9], in [10], in [11], in [12] and in [13] was “inactive” throughout. Further, the Potency result (in test [14]; with Aromatase (Homo sapiens); in test [15]; in [19]; in [16]) was “inactive” in each case. For the same molecule, the call in test [4] and in [7] was inactive. The max activation in test [17] is -6.9%.

In the case of `CNC(C)Cc1ccccc1` (centres undefined), the Potency result in test [18], in test [1], in test [2], in test [3], in test [5] and in [6] was “inactive” throughout. Moreover, the Potency entry in [8], in test [9], in [10], in [11], in test [12] and in test [13] was “inactive” each time. Further, the Potency result (in [14]; with Aromatase (Homo sapiens); in test [15]; in [16]) was “inactive” throughout. Moreover, the result in [4] and in test [7] was inactive.
